Values joined by “and” are separate entries in the source; they are usually repeats but may differ in a detail not shown here. Identical values can stand only once. Inconclusive results are not listed. A number with no mark means an inactive call. Active and inactive are the calls of the source. Calls follow the shape of the dose curve; as a rule, active = well fitted curve in the direction sought with a large enough effect; inconclusive = small, poorly fitted or top-dose-only effect, or another doubt; inactive = no such curve, though single readings can be large; an effect the other way counts as inactive or inconclusive.
Experiments:
[1] = molecular target: Cellular tumor antigen p53 (Homo sapiens) (UniProt P04637); test: Primary qHTS for small molecule compounds that upregulate eGFP-tagged delta133p53alpha (in N-terminal) cells. (AID 2060322); details: NCI-H358 eGFP-delta133p53alpha fluorescence, 24 h; activation: active compounds read high; also: nearly all actives have a fitted effect of over 75% in size;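 as to activation: cells pre-induced with doxycycline then dosed without doxycycline; 0% = DMSO vehicle and 100% = reference activator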
Chain of Cellular tumor antigen p53 (Homo sapiens) (P04637 whole entry, looked up): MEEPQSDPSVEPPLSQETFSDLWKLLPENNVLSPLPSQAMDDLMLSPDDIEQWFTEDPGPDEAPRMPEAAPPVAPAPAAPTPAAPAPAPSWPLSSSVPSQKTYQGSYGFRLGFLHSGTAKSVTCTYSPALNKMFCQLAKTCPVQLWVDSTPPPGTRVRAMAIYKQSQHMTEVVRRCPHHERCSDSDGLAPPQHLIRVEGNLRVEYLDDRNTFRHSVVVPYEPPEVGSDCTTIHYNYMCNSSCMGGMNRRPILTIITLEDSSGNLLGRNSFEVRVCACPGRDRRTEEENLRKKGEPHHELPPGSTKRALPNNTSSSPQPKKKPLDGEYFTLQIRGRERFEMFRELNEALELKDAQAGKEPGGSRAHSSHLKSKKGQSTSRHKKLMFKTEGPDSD
Method in brief: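 NCI-H358 cells pre-induced 24 h with 10 ng/ml doxycycline for eGFP-delta133p53alpha, plated dox-free and exposed 24 h at 37C to titrated compounds. Fixed, Hoechst-stained; gated GFP peak intensity by laser scanning cytometry, normalized to DMSO (0%) and 57.5 uM 5-azacytidine (100%).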

[2] = molecular target: Retinaldehyde dehydrogenase 3 (Homo sapiens) (UniProt P47895); test: qHTS for Inhibitors of the Aldehyde Dehydrogenase Family (ALDH1A3) Primary screen (AID 2061315); details: ALDH inhibition qHTS; series mostly up to 56 µM
[3] = BET inhibitor-based combinations targeting novel dependencies in MECOM-rearranged (r) AML: SET-2 cell line (AID 2202231); details: SET-2 AML cells viability, CellTiter-Glo luminescence, 48 h; viability: active compounds read low, concentration not given here; also: nearly all actives have a fitted effect of over 35% in size;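 as to viability: plate controls were DMSO treated cells for no effect and wells without cells for full effect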
Method in brief: (§1)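 Readout: CellTiter-Glo luminescence. Exposure: 48 h, 11 concentrations, 500 cells/well. Metric: AUC and within-line Z-AUC after DMSO/empty-well normalization.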

[4] = BET inhibitor-based combinations targeting novel dependencies in MECOM-rearranged (r) AML: OCI-AML3 cell line (AID 2202232); details: CellTiter-Glo luminescence, 48 h; Potency: OCI-AML3 viability; series mostly up to 46 µM; also: nearly all actives have a fitted effect of over 35% in size
Method in brief: as §1

[5] = BET inhibitor-based combinations targeting novel dependencies in MECOM-rearranged (r) AML: MV-4-11 cell line (AID 2202233); details: MV-4-11 AML viability, CellTiter-Glo luminescence, 48 h; series mostly up to 46 µM; also: nearly all actives have a fitted effect of over 45% in size
Method in brief: (§2)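 Seeding density was 500 cells/well, and drug exposure lasted 48 hr under standard culture conditions. Read-out used CellTiter-Glo reagent with a 15 min room-temperature incubation before luminescence measurement; AUC and Z-AUC summarize the normalized responses.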

[6] = BET inhibitor-based combinations targeting novel dependencies in MECOM-rearranged (r) AML: HNT-34 cell line (AID 2202234); details: HNT-34 AML viability, CellTiter-Glo luminescence, 48 h; series mostly up to 46 µM; also: nearly all actives have a fitted effect of over 35% in size
Method in brief: as §2

[7] = BET inhibitor-based combinations targeting novel dependencies in MECOM-rearranged (r) AML: UCSD-AML1 cell line (AID 2202235); details: UCSD-AML1 AML cells viability, CellTiter-Glo, 48 h; series mostly up to 46 µM; also: nearly all actives have a fitted effect of over 40% in size
Method in brief: as §2

[8] = BET inhibitor-based combinations targeting novel dependencies in MECOM-rearranged (r) AML: AML-191 cell line (AID 2202236; also: nearly all actives have a fitted effect of over 35% in size); details: AML-191 viability, CellTiter-Glo luminescence, 48 h; series mostly up to 46 µM
Method in brief: as §1

[9] = BET inhibitor-based combinations targeting novel dependencies in MECOM-rearranged (r) AML: AML-194 cell line (AID 2202237; also: nearly all actives have a fitted effect of over 40% in size); details: AML-194 (MECOM-r AML) viability, CellTiter-Glo, 48 h; series mostly up to 46 µM
Method in brief: as §1
Potency is read from the fitted curve at half-maximal effect.

COc1cccc2nc(-c3cccs3)nc(NN3C(=O)C=C(C)C3=O)c12
Potency [1]: 19300 nM (active) | Potency [2]: inactive | Potency [3]: 417 nM (active) | Potency [4]: 417 nM (active) | Potency [5]: 166 nM (active) | Potency [6]: 263 nM (active) | Potency [7]: 105 nM (active) | Potency [8]: 148 nM (active) | Potency [9]: 263 nM (active)

COC(=O)CC1OC(C)C2=C(O)c3c(O)cccc3C(=O)C23OC13 (stereo unspecified)
Potency [1]: 5880 nM (active) | Potency [2]: 1580 nM (active)

C=C(COC(=O)CC(C)C)C1Cc2cc(C(C)=O)ccc2O1 (stereo unspecified)
activation [1]: -15.2% | Potency [2]: inactive

C=C1C(O)C(O)C2(CC3C(C)=CCC4C(C)(C(=O)O)CCCC34C)OC2C1O (stereo unspecified)
activation [1]: -22.1% | Potency [2]: inactive

C=C/C=C/[C@@H]1OC[C@H](/C=C/C=C/C)[C@H]1O
activation [1]: -11.5% | Potency [2]: inactive

COC(=O)[C@H](c1ccccc1Cl)N1CCC2SC(=O)C=C2C1 (stereo partly specified)
activation [1]: 16.3% | Potency [2]: inactive

CCc1c[nH]c2ncnc(N3CC[C@](N)(CNC(=O)c4ccc(F)cc4F)C3)c12
activation [1]: 22.3% | Potency [2]: inactive

CC1OC2OC(=O)C3(C)CC4C5(CO5)C5=CC(=O)OC(C)(C)C5=CC(=O)C4(C)C(C1=O)C23 (stereo unspecified)
activation [1]: 12.2% | Potency [2]: inactive

CC[C@H](C)/C=C(C)/C=C/C(=O)Cc1cc(O)c(C)c(O)c1C=O
activation [1]: 7.63% | Potency [2]: inactive

O=C(NN1CCCCC1)c1nn(-c2ccc(Cl)cc2Cl)c(-c2ccc(C#Cc3ccc(C(F)(F)F)cc3)s2)c1CNS(=O)(=O)N1CCCC1
activation [1]: -21% | Potency [2]: inactive

O=C(O)c1cc2cccc([N+](=O)[O-])c2[nH]1
activation [1]: 10.3% | Potency [2]: inactive

CCC(C)/C=C(C)/C=C/C(=O)C1CCC(O)C(C)(O)C1=O (stereo unspecified)
activation [1]: 14.5% | Potency [2]: inactive

CC1=C2C[C@@]3(C)C(CCC[C@@H]3C)C(O)C2OC1=O (stereo partly specified)
activation [1]: -15.3% | Potency [2]: inactive

O=c1[nH]cnc2c([C@@H]3N[C@H](CO)[C@@H](O)[C@H]3O)c[nH]c12
activation [1]: 10.3% | Potency [2]: inactive

C[C@H](Nc1ncnc2nc[nH]c12)c1cc2ccc(F)cc2nc1-c1ccccn1
activation [1]: 5% | Potency [2]: inactive | Potency [8]: 18600 nM (active)

CCn1cc(C(=O)O)c(=O)c2cc(F)c(N3CCNCC3)cc21
activation [1]: -8.37% and 13.6% | viability [3]: 96.1% | Potency [4]: inactive | Potency [5]: inactive | Potency [6]: inactive | Potency [7]: inactive | Potency [8]: inactive | Potency [9]: inactive

CCOc1cc(C(C)(C)C)ccc1C1=N[C@@](C)(c2ccc(Cl)cc2)[C@@](C)(c2ccc(Cl)cc2)N1C(=O)N1CCN(CC(=O)N2CCOCC2)CC1
activation [1]: 35.5% | Potency [2]: inactive | Potency [4]: 11500 nM (active) | Potency [5]: 1630 nM (active) | Potency [7]: 4090 nM (active) | Potency [8]: 7280 nM (active) | Potency [9]: 9170 nM (active)

COc1ccc([C@@H]2CNC(=O)C2)cc1OC1CCCC1
activation [1]: 7.46% | viability [3]: 118% | Potency [4]: inactive | Potency [5]: inactive | Potency [6]: inactive | Potency [7]: inactive | Potency [8]: inactive | Potency [9]: inactive
